Assay results as given in PubChem BioAssay AID588405 (Sanford-Burnham Center for Chemical Genomics, 2011).
The campaign covered roughly 360,000 compounds. About 6,200 (1.7%) were called active.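 How the source made its calls: active means inhibition of at least 50% at 20 µM; inactive means the rest.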 The sample as a whole holds a higher share of actives than the screen did.

experiment: Peg3 promoter-driven luciferase inhibitors, primary screen, cell-based, HeLa, luciferase luminescence (AID 588405); settings: HeLa PEG-Prom luciferase reporter, overnight, at 20 µM, active compounds read high

inhibition, active:
CC1C(C)N(C(=O)CCl)c2ccccc2N1C(=O)CCl (stereo not drawn) 99.2%, NC(Cc1ccc(F)cc1)c1csc(Nc2nncc3ccccc23)n1 (stereo not drawn) 103%, CSc1nc2ccc(S(=O)(=O)N3CCc4ccccc43)cc2s1 52.1%, Nc1nonc1-n1nnc(C(=O)N/N=C/c2cc(Br)ccc2O)c1CSC1=NCCS1 56.4%, O=C(c1[nH]ncc1-c1ccc(Cl)cc1)C1CO1 (stereo not drawn) 52%, CCOC(=O)C(=Cc1ccccc1)C(=O)c1ccccc1 103%, O=C(NC(Nc1nc2ccc([N+](=O)[O-])cc2s1)(C(F)(F)F)C(F)(F)F)c1ccccc1 68.7%, N#C/C(=C(/O)COC(=O)COc1ccc(Cl)cc1)c1nc2ccccc2[nH]1 71.2%, CN(C)CCCN(C(=O)c1ccc(S(=O)(=O)N2CCCCCC2)cc1)c1nc2ccc(Br)cc2s1 57.8%, O=C1NC[C@@H](c2ccccc2)OC(=O)[C@H](Cc2ccc(F)cc2)CC/C=C/C[C@H]1CC(=O)N(CCO)Cc1ccccc1 54.9%

inhibition, inactive:
Cc1c(NS(=O)(=O)c2cccc(C(=O)Nc3ccc(SC(F)F)cc3)c2)c(=O)n(-c2ccccc2)n1C 34.6%, COc1cc(OC)nc(N/N=C(\c2ccccc2)c2ccncc2)n1 -16.6%, O=C(NCC1CCN(Cc2ccccc2Cl)CC1)Nc1cccc(Cl)c1 27.8%, COc1ccc(-c2nc3ccc(Br)cn3c2Cc2ccc(C)cc2)cc1OC -58.2%, Cc1noc(C)c1COc1ccc(C(=O)NCCOc2ccccc2)cc1 -115%, CN(CCO)Cc1csc2ccc(Br)cc12 13.7%, CCCCN(C=O)c1c(CC)nc2c(OCCC3CCCCC3)cccn12 18.3%, Cc1nc2c(OCC(=O)C(C)(C)C)cccn2c1N(C)Cc1cccs1 -4.66%, Cc1ccc2c(C(=O)CN3CCCC3)c(C)[nH]c2c1 7.2%, CCOc1ccc(Cl)cc1-c1cc(C(=O)NCc2cccs2)[nH]n1 -9.07%, CCN(CC)S(=O)(=O)c1ccc(NC(=O)c2cnc(C)cn2)cc1 -6.33%, CCc1nc2ccc(C(=O)N(C)CCN(C)C)cn2c1N(CC)CCOC -8.52%, COc1ccc(OC)c(Cc2nnc(CCC(=O)NC3CCCC3)o2)c1 -30.2%, S=c1nc2ccccc2c2nc(-c3cccnc3)[nH]n12 -35.9%, CCCCC(=O)N(C)c1c(CC)nc2c(OCc3ccc(S(C)(=O)=O)cc3)cccn12 -0.29%, CC=CCn1c(SCCCc2ccccc2)nc2c1c(=O)[nH]c(=O)n2C 0.45%, Cc1csc(NC(=O)CSc2nc(=O)cc(N)n2-c2ccc(F)cc2)n1 1.12%, NC(=O)C1CCN(C(=O)c2ccc(-c3ccccc3)cc2)CC1 5.02%, CCOC(=O)c1sc(NC(=O)CCN2CCOCC2)c(C(=O)OCC)c1C 4.41%, Cc1cccnc1C(NC(=O)C1CCN(Cc2ccc(Cl)c(Cl)c2)CC1)c1ccc(Cl)cc1 (stereo not drawn) 2.43%, O=c1[nH]nc(SCCS(=O)(=O)c2ccc(F)cc2)n1-c1ccccc1C(F)(F)F -139%, CC(=O)c1cccc(-c2cnc3c(NC=O)cc(-c4ccccc4Oc4ccccc4)cn23)c1 0.73%, CCCC(=O)N1CCC1(C)C(=O)Nc1ccc(-n2cncn2)cc1 (stereo not drawn) 5.62%, OC[C@@H]1CN(Cc2ccc(Cl)cc2)C[C@H](n2cnc3c(NCc4ccncc4)ncnc32)O1 8.27%, C#Cc1ccc(NC(=O)C2(C)CCN2C(=O)Cc2ccc(-c3ccccc3)cc2)cc1 (stereo not drawn) 20.8%, CCc1nc2c(OCCOc3ccc(F)cc3)cccn2c1N(C)C(=O)c1ccccc1F 14.6%, CN(Cc1ccc(C(F)(F)F)cc1)C(=O)[C@H]1O[C@@H](n2cnc3c(N)ncnc32)[C@H](O)[C@@H]1O 6.54%, CCc1ccc(/C=N/NC(=O)c2ccc(OC3CCCC3)cc2)s1 14.5%, Cc1ccc(NC(=O)Nc2cc(-c3ccccc3)nn2C)cc1Cl 4.66%, COc1cc(CNCCN(C)C)ccc1OCc1c(F)cccc1Cl 2.85%, COc1ccc(S(=O)(=O)N2CCCCC2c2cc(C(=O)NCc3ccc(F)cc3)no2)cc1 (stereo not drawn) 15.3%, CN1OC[C@@H]2CN(C(=O)c3cccc4ccccc34)[C@H](c3ccc(N4CCCCC4)cc3)C[C@@H]21 1%, O=S(=O)(c1cccs1)N1CCN(Cc2ccccc2)CC1 0.76%, CC1(c2ccccc2)CC(C)(C)N(C(=O)c2cc([N+](=O)[O-])cc([N+](=O)[O-])c2)c2ccccc21 (stereo not drawn) 16.3%, COc1ccccc1CNC(=O)c1cc(-c2cc(Cl)ccc2C)n[nH]1 32.1%, CN(C)CCN1CCN(c2cc(-c3cccc(Cl)c3)nc3ccnn23)CC1 7.56%, CCc1ccc(OC2(C)CCN(CCOc3ccc(C)cc3)C2)cc1 (stereo not drawn) 15.4%, COc1ccc(S(=O)(=O)NC(=O)C2(C)CCN2C(=O)c2ccccc2CCc2ccccc2)cc1 (stereo not drawn) -1.34%, COc1ccccc1-c1c(C#N)c(N)nc2c1CCC2 8.52%, Nc1nc2c(ncn2[C@@H]2O[C@H](CNS(=O)(=O)N3CCc4ccccc4C3)[C@@H](O)[C@H]2O)c(=O)[nH]1 5.67%, COc1cccc(-c2cccc(NC(=O)C3CCN(C4CCC4)CC3)c2)c1 9.5%, CN(Cc1ccccc1F)c1cc2c(c3c1ccn3C)C1CCC2O1 (stereo not drawn) 33.1%, CNc1cncc(-c2cccc(C(=O)N3CCOCC3)c2)n1 2.98%, Cc1cccc(C)c1Cn1c(C)c(C(=O)NCc2cccc(Cl)c2)sc1=O 0.34%, C=CC[n+]1c(-c2ccc(C)cc2)csc1NNC(=O)Nc1ccccc1 -6.81%, CC(NC(=O)C(C)(C)C)C(c1cccs1)N1CCN(Cc2ccccc2)CC1 (stereo not drawn) 3.48%, CCOC(=O)c1c(-n2cnnn2)sc(C)c1C -0.91%, CCCCc1cc2c(s1)CCCC/C2=N/O 6.83%
